# TR SRC2 fluor cs = Total Fluorescence Counterscreen for Inhibitors of the Interaction of Thyroid Hormone Receptor and Steroid Receptor Coregulator 2; 280,000 tested, 0.29% active; TRb/SRC2 Texas Red total fluorescence interference; Potency, µM (series often up to 106 µM), inactives show at the highest dose fluorescence change, negative = quenching; AID 1479, 2009; active means well fitted curve in either direction with a large enough effect; inconclusive means small, poorly fitted or top-dose-only effect
#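 Human TRb ligand-binding domain at 0.6 uM with 20 nM Texas Red SRC2 peptide in Tris buffer containing 1 uM T3 and 5% DMSO, incubated with compound 5 h at ambient temperature. Total fluorescence (555/632 nm) calculated as parallel + 2 × perpendicular.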
# TRb SRC2 PPI = qHTS for Inhibitors of the Interaction of Thyroid Hormone Receptor and Steroid Receptor Coregulator 2; Thyroid hormone receptor beta (Homo sapiens), P10828; Potency, µM (doses to about 106 µM), for the others: top-dose activity change, negative = inhibition, hits mostly inhibitors; TRbeta-SRC2 peptide binding, fluorescence polarization; receptor liganded with 1 µM T3; 280,000 tested, 0.065% active;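 further: plate controls were bound peptide for no effect and peptide without receptor for full effect; nearly all actives have a fitted effect of over 50% in size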
# Target sequence (P10828 whole entry, looked up): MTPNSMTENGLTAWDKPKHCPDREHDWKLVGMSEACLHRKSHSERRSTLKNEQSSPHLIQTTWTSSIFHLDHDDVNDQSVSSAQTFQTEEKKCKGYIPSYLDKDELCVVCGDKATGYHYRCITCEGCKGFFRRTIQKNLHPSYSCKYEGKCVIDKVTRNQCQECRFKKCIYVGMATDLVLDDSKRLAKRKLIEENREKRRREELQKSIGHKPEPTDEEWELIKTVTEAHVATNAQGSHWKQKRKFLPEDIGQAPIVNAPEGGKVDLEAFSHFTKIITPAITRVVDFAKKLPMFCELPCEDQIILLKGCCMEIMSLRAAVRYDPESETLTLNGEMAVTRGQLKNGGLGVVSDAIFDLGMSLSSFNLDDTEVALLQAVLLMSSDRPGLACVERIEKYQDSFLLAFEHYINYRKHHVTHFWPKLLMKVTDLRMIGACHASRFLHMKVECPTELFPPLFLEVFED
#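 Fluorescence polarization of 20 nM Texas Red SRC2 peptide with 0.6 uM human TRb ligand-binding domain, in Tris buffer with 1uM T3 and 5% DMSO. Incubated 5 hr ambient; normalized to unbound and bound controls.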
# RGS12 GoLoco inh = qHTS Assay for Inhibitors of RGS12 GoLoco Motif Activity (Red Fluorophore). Gai1:RGS12 GoLoco peptide FP, rhodamine, 10 min. Potency, µM (doses to about 61.6 µM), for inactives: at the top dose activity, negative = inhibition, usual class: inhibitors. 230,000 tested, 0.44% active; active means well fitted inhibition curve with a large enough effect, not every such curve was filed as active; inactive means no such curve, though single readings can be large or run the other way; further: nearly all actives have a fitted effect of over 30% in size
# Tau fibril ThT = qHTS for Inhibitors of Tau Fibril Formation, Thioflavin T Binding | Microtubule-associated protein tau (Homo sapiens), P10636 | recombinant tau K18 P301L, heparin-induced fibrillization, ThT fluorescence | Potency, µM (highest dose often 57.4 µM), for the others: at the highest dose activity, negative = inhibition, usual class: inhibitors | 270,000 tested, 2.1% active; further: nearly all actives have a fitted effect of over 55% in size
# Target sequence (P10636 561-689 P618L limits assumed): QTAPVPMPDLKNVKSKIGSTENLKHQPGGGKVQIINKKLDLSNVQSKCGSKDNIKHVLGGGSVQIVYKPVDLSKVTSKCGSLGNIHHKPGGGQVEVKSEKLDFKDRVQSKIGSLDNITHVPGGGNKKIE
#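 Using a mix of unlabeled (15 uM) and Alexa 594-labeled (0.24 uM) tau K18 P301L, heparin-triggered fibrillization over 6 hr at 37 C was scored by ThT fluorescence.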
# Tau fluor cs = Counterscreen qHTS for Inhibitors of Tau Fibril Formation, Fluorescence Polarization; tau K18 P301L Alexa594 fluorescence, heparin fibrillization; Potency, µM (doses to about 57.7 µM), without a hit: top-dose activity change, negative = decrease; 280,000 tested, 0.93% active; further: nearly all actives have a fitted effect of over 55% in size
#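 Human tau K18 P301L (15 uM unlabeled, 0.24 uM Alexa 594-labeled) in 100 mM sodium acetate pH 7 with 20 uM heparin, 6 hr at 37 C. ThT 30 uM added, 1 hr ambient; Alexa 594 FP and total fluorescence read at 555/632 nm.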
# Tau fibril FP = qHTS for Inhibitors of Tau Fibril Formation, Fluorescence Polarization | Microtubule-associated protein tau (Homo sapiens), P10636 | 280,000 tested, 0.39% active | K18 P301L tau heparin fibrillization, Alexa594 FP, 6 h | Potency, µM (highest dose often 57.7 µM), without a hit: at the top dose activity, negative = inhibition, hits mostly inhibitors | AID 1468, 2008; further: nearly all actives have a fitted effect of over 55% in size
#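 Quantitative HTS format: compounds meet 15 uM recombinant K18 P301L tau and Alexa 594-tau tracer in 100 mM sodium acetate pH 7; 20 uM heparin triggers fibrillization at 37 C over 6 hr; FP gives the signal.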
# Numbers without * were called inactive; ? = inconclusive; . = no result given; ! = not confirmed by another sample; [ ] = dose if it differs, or a comment. The list is not random: actives were taken first. Their share in the collection is about 3.2%. Unless noted, the call rests on the fitted dose curve; in most records, active means well fitted curve in the direction sought with a large enough effect; inconclusive means small, poorly fitted or top-dose-only effect, or another doubt; inactive means no such curve, though single readings can be large; an effect the other way counts as inactive or inconclusive. Unless noted, on the % scale 0 is the no-effect control and ±100 the full control effect; potency means the concentration at half of the fitted maximal effect.
SMILES,TR SRC2 fluor cs,TRb SRC2 PPI,RGS12 GoLoco inh,Tau fibril ThT,Tau fluor cs,Tau fibril FP
Cc1cccc(OCC(=O)Nc2nc3ccc([N+](=O)[O-])cc3s2)c1,0%,5%,-9%,2µM*,?,-10%
Cc1cc(C(=O)NCc2cccs2)ccc1[N+](=O)[O-],1%,-4%,11%,-9%,-11%,-8%
Cc1cc(C)c2cc3c(N)c(C(=O)N4CCOCC4)sc3nc2c1,-3%,4%,3%,22µM*,?,0%
Cc1ccc2nc(N(Cc3cccnc3)C(=O)C3CCCCC3)sc2c1,-1%,-9%,.,?,-18%,-6%
OC(CNc1ccccc1)COc1ccc(OCC(O)CNc2ccccc2)cc1 (stereo not drawn),-2%,-15%,1%,2.8µM*,10µM*[quencher],10%
COC1(OC)N=C(N)C2(C#N)C(c3ccc(C)cc3)C12C#N (stereo not drawn),1%,3%,-9%,-13%,-9%,-6%
NC(=S)Cc1nc(-c2ccccc2)cs1,-3%[53 µM],-3%[53 µM],42%,20µM*,?,?
O=C(Nc1cccc(O)c1)c1ccc(Br)cc1,0%,10%,6%,-8%,-17%,1%
CCC(=O)Nc1ccc(S(=O)(=O)N2CCOCC2)cc1,-1%,-16%,-2%,-9%,-6%,2%
COCCNc1oc(-c2ccc(COc3ccc(OC)cc3)o2)nc1C#N,?,-6%,.,-8%,?,8%
Nn1cnnc1N/N=C/c1cc(Br)cc(Br)c1O,1%,-7%,10%,14µM*,?,-10%
CCOC(=O)C1=C(CN2CCN(c3ccc(OC)cc3)CC2)NC(=O)NC1c1ccc(OC)cc1 (stereo not drawn),100µM*[quencher],-20%,.,-15%,-14%,2%
O=C(O[C@@H]1Cc2c(O)cc(O)cc2OC1c1ccc(O)c(O)c1)c1cc(O)c(O)c(O)c1 (stereo partly drawn),-8%,5%,2%,16µM*,13µM*[quencher],?
COc1ccc2nc(N3CCC(C)CC3)c(C#N)cc2c1,-5%,-1%,7%,35µM*,?,?
COC(=O)CCCC1=CC2=C(c3ccccc3)C(=O)C(C)(OC(=O)C3CCCC3)C(=O)C2=CO1 (stereo not drawn),1%,10%,2%,?,-9%,0%
O=C(CCNc1ccc(Cc2ccncc2)cc1)c1ccc([N+](=O)[O-])cc1,-7%,-6%,12%,10µM*,7.9µM*[quencher],-3%
COc1ccc(/C=C(\C#N)c2nc3ccccc3n2C)c(OC)c1,-26%,-2%,.,14µM*,?,7%
CN(C)c1ccc(/C=C2\N=C(c3ccc(Cl)c([N+](=O)[O-])c3)NC2=O)cc1,5%,6%,262%,0.89µM*,?,-15%
CC1CCN(c2ccc(NC(=S)NC(=O)c3ccc(-c4cccc([N+](=O)[O-])c4)o3)cc2)CC1,0%,12%,15%,2µM*,?,-4%
Cc1[nH]n(-c2ncc(-c3ccc(Cl)cc3)s2)c(=O)c1C(c1ccc(Cl)cc1)C(C#N)C#N (stereo not drawn),-22%,4%,14%,11µM*,?,40µM*
COc1ccccc1NC(=O)Cn1c(=O)n(CCC(=O)NCC2CCCO2)c(=O)c2cc(OC)c(OC)cc21 (stereo not drawn),-3%,-3%,.,-1%,-9%,-12%
CCN1C(=O)/C(=C/C2=Cc3ccccc3OC2C)SC1=S (stereo not drawn),-3%,0%,60%,13µM*,?,1%
Cc1c(C(=O)NCc2ccccc2)sc2nc3n(c(=O)c12)CCCCC3,-28%,2%,.,?,-2%,-10%
O=C(Nc1cccc(Cl)c1)c1cc(-c2ccc3c(c2)OCO3)on1,6%,-8%,.,?,4%,?
Cc1cc(N/N=C/c2ccc(F)cc2)nc(NCc2ccccc2)n1,0%,3%,4%,-18%,?,-17%
SMILES,TR SRC2 fluor cs,TRb SRC2 PPI,RGS12 GoLoco inh,Tau fibril ThT,Tau fluor cs,Tau fibril FP
CCOC(=O)C1=CN(c2cccc(F)c2)C=C(C(=O)OCC)C1c1cc(OC)c(O)c([N+](=O)[O-])c1,2%,-11%,7%,13µM*,?,9%
COc1ccc(-n2c(=O)c(-c3cccs3)nc3cnc(N4CCN(C)CC4)nc32)cc1,.,.,6%,.,.,.
Cc1ccc(/C=N/n2c(C)nnc2C)s1,2%,2%,-11%,-8%,-6%,4%
Cc1nnc(SCC(=O)Nc2ccc(Br)cc2)[nH]c1=O,45µM*[quencher],-17%[53 µM],.,11%,-4%,-2%
O=S(=O)(Nc1ccc(Br)cc1)c1ccc2nc(-c3ccccc3)[nH]c2c1,-1%,4%,.,16%,?,16µM*
CC(=O)OC[C@@H]1O[C@H](C/C=N\OCC[C@H]2C=C[C@H](OC(C)=O)[C@@H](COC(C)=O)O2)C=C[C@@H]1OC(C)=O,-1%[11.2 µM],-1%[11.2 µM],.,-5%[11.5 µM],-8%[11.6 µM],-5%[11.6 µM]
O=C1c2ccccc2CCC1CNCCc1ccc(O)cc1 (stereo not drawn),-3%,12%,-10%,-16%,6%,10%
COc1cccc(CC(=O)N2CCc3nc(-c4ccc(OC)cc4C)c4c(c3C2)CO[C@@H](c2ccccc2)C4)c1,-3%[11.2 µM],3%[11.2 µM],3%[14.2 µM],5%[11.5 µM],-1%[11.6 µM],-4%[11.6 µM]
Cc1nc2ccccc2n1CCC(=O)O,-1%,-4%,11%,-6%,-2%,1%
O=C(/C=C\c1ccc(O)c(O)c1)O[C@@H](Cc1ccc(O)c(O)c1)C(=O)O,-4%,-5%,10µM*,?,-24%,-5%
Cc1cccc(NC(=O)c2c(N)sc3c2CCC(C)C3)c1 (stereo not drawn),-5%,9%,.,8.9µM*,?,-15%
CC[C@H]1C(c2cccc(C)c2)=NN(c2ccccc2)[C@@H]1CO,0%,10%,21%[88.7 µM],?,32µM*[quencher],?
COc1ccc(Cl)cc1C(=O)N/N=C/c1ccc(N2CCOCC2)cc1,-3%,-2%,30%,11µM*,-23%,1%
CC(=O)Nc1ccc(NC(=O)c2ccc3c(c2)NC(=O)c2ccccc2S3)cc1,10%,6%,.,?,?,-3%
COc1cccc(C2CC(=O)NC(SC)=C2C#N)c1 (stereo not drawn),-1%,-2%,4%,-11%,-8%,0%
COc1ccc(/C=C/c2nc(C#N)c(N3CCC(C)CC3)o2)cc1OC,-6%,-1%,.,?,?,14%
